This is a sample that favours compounds with a hit; in the whole collection about 1.3% have one here.
MCL1-BIM inh: inhibitors of human MCL1 binding to BIM-BH3 peptide. Q07820. GST-MCL1 / FITC-Bim-BH3 fluorescence polarization. inhibition, % at 10.9 µM. 320,000 compounds, 0.68% hits;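 active = inhibition above the mean inhibition of all tested compounds plus 3 SD, set per campaign, cut at about 40% in these data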;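 note: 0% = DMSO wells and 100% = unlabeled Bim-BH3 peptide control; higher means more loss of mP so more displacement of Bim peptide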
Target sequence (Q07820 whole entry, looked up): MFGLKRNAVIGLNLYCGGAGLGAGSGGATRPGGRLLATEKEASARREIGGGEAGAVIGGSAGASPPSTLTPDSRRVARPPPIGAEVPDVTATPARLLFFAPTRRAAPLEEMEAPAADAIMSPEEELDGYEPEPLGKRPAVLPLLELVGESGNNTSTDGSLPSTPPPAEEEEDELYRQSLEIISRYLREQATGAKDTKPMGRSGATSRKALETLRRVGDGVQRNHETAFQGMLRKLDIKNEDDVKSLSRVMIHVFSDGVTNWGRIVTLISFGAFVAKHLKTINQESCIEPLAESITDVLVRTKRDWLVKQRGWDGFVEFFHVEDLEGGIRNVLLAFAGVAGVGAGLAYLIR
Keap1 Nrf2 FP: inhibitors of human Keap1-Nrf2 protein-protein interaction; Q14145; Keap1 Kelch-Nrf2 peptide fluorescence polarization, 1536-well; inhibition, % at 9.4 µM; 340,000 compounds, 0.15% hits; in the data active = inhibition above about 12%;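 note: human Keap1 Kelch domain with fluorescein labeled Nrf2 9mer peptide probe; 0% = neutral control wells and 100% = peptide positive control; higher means more block of Keap1 binding to Nrf2 peptide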
GLD-1 TGE inh: GLD-1-TGE RNA interaction inhibition (C. elegans); AID 2280; 320,000 compounds, 0.44% hits; Q17339; purified GLD-1 + fluorescein TGE RNA, fluorescence polarization; inhibition, % at 5.96 µM;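 active = percent inhibition above a per-plate cutoff, the plate mean of test compounds plus 3 SD, cut at about 30% in these data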;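 note: 0% = DMSO wells with GLD-1 and probe and 100% = wells lacking GLD-1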
eLon inh: inhibits E. coli Lon protease; purified E. coli Lon protease, fluorescence polarization; inhibition, % at 7.94 µM; 360,000 compounds, 0.42% hits; AID 602123; in the data active = inhibition above about 13%, passing the limit was not always enough;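 note: 0% = enzyme with probe and DMSO and 100% = no enzyme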
Bcl-xL primary: inhibitors of human Bcl-xL. Q07817. GST-Bcl-xL / FITC-Bim BH3 peptide fluorescence polarization. inhibition, % at 10.9 µM. 320,000 compounds, 0.7% hits. AID 2129;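 active = inhibition above the mean of all tested compounds plus 3 SD, cutoff set per campaign, cut at about 30% in these data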;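 note: 0% = DMSO wells and 100% = unlabeled Bim-BH3 peptide competitor; inhibitors lower millipolarization by displacing the labeled peptide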
C-LANA FP: blocks KSHV LANA C-terminal domain binding to DNA; MBP-C-LANA/FAM-LBS DNA binding, fluorescence polarization; inhibition, % at 9 µM; 340,000 compounds, 0.078% hits; AID 504423;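 active = highest replicate inhibition at or above 60% at 9 µM, even if other replicates fall short; inactive = all replicates below 60% inhibition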;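 note: 0% = neutral control wells and 100% = 4 µM acridine orange control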
E coli Lon conf: E. coli Lon inhibition confirmation; shares compounds with eLon inh; purified E. coli Lon, fluorescence polarization; inhibition, % at 7.94 µM; 1,400 compounds, 31% hits; AID 602230; in the data active = inhibition above about 16%;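 note: 0% = enzyme with probe and DMSO and 100% = no enzyme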
* hit, by the source's call; x = no result given.

SMILES | MCL1-BIM inh | Keap1 Nrf2 FP | GLD-1 TGE inh | eLon inh | Bcl-xL primary | C-LANA FP | E coli Lon conf
O=c1[nH]cnc2sc3c(c12)CCN(Cc1ccccc1)C3 | 35 | 0 | 10 | 25* | 33* | 1 | 11
O=C(C1COc2ccccc2O1)N1CCN(c2ccccc2Cl)CC1 (stereo unspecified) | 1 | -2 | 6 | -1 | 6 | 1 | x
COC(=O)C1=C(C)NC(=S)N(C(C)=O)C1c1ccccc1 (stereo unspecified) | 9 | -2 | -2 | 17* | -1 | 1 | 21*
O=C(O)CCCNc1ccc(S(=O)(=O)N2CCCCC2)cc1 | 8 | -6 | 4 | 13 | 9 | 0 | x
COC(=O)c1c(C(=O)OC)c2n(c1C)Cc1ccccc1C2 | 15 | 8 | 13 | 123* | 12 | 24 | -36
Fc1cc(Br)ccc1Nc1nc2ccccc2n2nnnc12 | -4 | -1 | -3 | -68 | 1 | -1 | x
O=C(C=Cc1ccccc1)c1cccs1 | x | 0 | x | -11 | x | 1 | x
O=C(c1ccccc1NS(=O)(=O)c1cccs1)N1CCCC1 | -3 | -8 | 6 | 20* | 6 | 0 | -5
Cn1c2ccccc2c(=O)c2ccc(NCc3ccc4c(c3)OCO4)cc21 | x | 1 | x | 17* | x | 1 | 3
O=C(O)c1cccc(CN2C(=O)c3ccccc3C2=O)c1 | -3 | 1 | -5 | 5 | 4 | 1 | x
C[C@H](NC(=O)[C@@H]1CSC2c3ccccc3C(=O)N21)C(=O)NCCc1ccc(F)cc1 (stereo partly specified) | 4 | -9 | 6 | 23* | 4 | 0 | -3
COc1ccccc1-c1nc2n(n1)C(c1ccc(Cl)cc1)C(C(N)=O)=C(C)N2 (stereo unspecified) | 11 | -1 | 3 | 16* | 9 | 2 | -8
Nc1ccc(S(N)(=O)=O)cc1 | -1 | -2 | 2 | x | -2 | 2 | x
NC1=Nc2cccc3cccc1c23 | 27 | 5 | 20 | 29* | 25 | 2 | 17*
O=C(Nc1cccc(C(=O)N2CCCCC2)c1)C1CCCC1 | x | -2 | x | 16* | x | 1 | -6
O=C1CCCCN1CCc1c[nH]c2ccccc12 | -3 | -1 | 6 | 14* | 2 | 4 | -2
Cc1ccc(-n2c(C)cc(C(=O)Cn3nc(C(=O)O)c4ccccc4c3=O)c2C)cc1 | -16 | -7 | -4 | 51* | -1 | -1 | -4
O=C(NC1=C(Nc2ccc(Cl)cc2)C(=O)c2ccccc2C1=O)c1ccccc1 | 16 | -3 | -1 | -7 | 9 | 1 | x
CC(C)(C)OC(=O)N(CCc1ccccc1)Cc1ccc(OCc2cccc(NC(=O)/C=C/c3ccccc3)c2)cc1 | x | -5 | x | 15* | x | 1 | -7
COc1cccc(NC(=O)CN(C)C(=O)Cc2n[nH]c(=O)c3ccccc23)c1 | 2 | -4 | 1 | 19* | 4 | 0 | -6
C=CCN1C(=O)C2(OCCCO2)c2ccccc21 | -2 | -4 | 1 | 2 | 3 | 0 | x
O=C(Nc1ccc(N2CCCCCC2)cc1)c1ccccc1Cl | 9 | -6 | 9 | 19* | 3 | 1 | 0
CCCCn1nnnc1C(c1ccccc1)N1CCN(CCN2CCOCC2)CC1 (stereo unspecified) | x | x | x | 15* | x | x | 0
COCCn1ccc2c(OCC(=O)NCCc3ccc(OC)c(OC)c3)cccc2c1=O | 3 | -2 | -1 | -19 | 3 | -1 | x
NNC(=O)CSc1ncc(-c2ccccc2)[nH]1 | 5 | -2 | -5 | 15* | -1 | 2 | -4
SMILES | MCL1-BIM inh | Keap1 Nrf2 FP | GLD-1 TGE inh | eLon inh | Bcl-xL primary | C-LANA FP | E coli Lon conf
COc1ccc(C(=O)CSc2ncn[nH]2)cc1OC | 6 | -4 | 4 | 21* | 0 | -1 | -10
FC(F)(F)c1ccccc1C1=CC(c2ccccc2)n2ncnc2N1 (stereo unspecified) | -4 | 1 | -1 | -11 | -3 | 2 | x
Cc1ccc2[nH]c3ccccc3c(=O)c2c1 | 3 | -5 | 3 | -4 | 9 | 1 | x
CC(C)=CCN1CCC(n2nccc2NC(=O)c2ccccc2Cl)CC1 | 1 | -7 | 1 | 9 | -3 | -4 | x
CC(C)N1C(=O)CCC1C(=O)NCc1ccco1 (stereo unspecified) | 5 | -3 | -3 | 3 | -1 | -1 | x
Cc1ccc2c(c1)c1c(n2CC(O)CNC(C)(C)C)CCCC1 (stereo unspecified) | x | 1 | x | 16* | x | 2 | 10
CCN1C(=O)C(O)(CC(=O)c2cccc(-n3cccc3)c2)c2ccccc21 (stereo unspecified) | -4 | -3 | 8 | -2 | -2 | 0 | x

Bioassay records (PubChem BioAssay)
